Experimental findings from PubChem BioAssay (Tox21) are described below.

“And” between values parts separate entries of the source, which are not always exact repeats. Identical values can stand only once. Results filed as inconclusive are left out. Where a call stands in place of a potency, no number is given. The source made the active and inactive calls. Calls come from the whole dose curve; as a rule, active = well fitted cell-killing curve with a large enough effect in the repeat runs; inconclusive = weak or mixed curves, or effect the other way; inactive = no such curve, though single readings can be large or run the other way.
Potency is the fitted concentration of half-maximal effect.

The nature of the assay: qHTS assay to identify small molecule antagonists of the thyroid receptor (TR) signaling pathway - cell viability counter screen (AID 743064). Note: nearly all actives have a fitted effect of over 50% in size. As to conditions: GH3.TRE-Luc viability, CellTiter-Fluor, 24 h; series mostly up to 70.3 µM. The text has this:
National Center for Advancing Translational Sciences [NCATS]
NIH Chemical Genomics Center [NCGC]
U.S. Environmental Protection Agency [EPA]
National Institutes of Environmental Health Sciences [NIEHS]
National Toxicology Program [NTP]
U.S. Food and Drug Administration [FDA]
Thyroid receptor (TR), a nuclear hormone receptor, plays an important role in development, proliferation, differentiation, metabolism, brain function, and cardiovascular system. […] To profile the Tox21 10K compound library in TR signaling, a cell-based GH3-TRE-Luc assay (GH3.TRE-Luc cell line, developed by the laboratory of Dr. Albertinka J. Murk, Wageningen University) was used to measure the inhibition of TR. GH3 (rat pituitary tumor) cells stably expressing a TR activity sensor consisting of two TR response elements and a luciferase reporter gene. The cytotoxicity of the Tox21 compound library against the GH3.TRE-Luc cell line was tested in parallel by measuring the cell viability using CellTiter-Fluor assay (Promega, Madison, WI) in the same wells.
Tox21 Assay Protocol Summary:
GH3.TRE-Luc cells were dispensed at 1500 cells/4 uL/well into 1536-well white solid bottom plates using a Multidrop Combi dispenser (Thermo Fisher Scientific Inc., Waltham, MA). After the assay plates were incubated at 37 C for 4 hours, 23 nL of library compound or DMSO controls was transferred to the assay plates by a pintool station (Kalypsys, San Diego, CA), followed by addition of 1 ul of T3 (1 nM, final concentration in the wells) to stimulate TR transactivation. The assay plates were incubated at 37 C for 23.5 h, and then 1 uL of CellTiter-Fluor reagent (Promega, Madision, WI) of measuring cytotoxicity was added to each well using a Bioraptr Flying Reagent Dispenser (FRD) workstation (Beckman Coulter, Indianapolis, IN, USA). The plates were incubated at 37C and 5% CO2 for additional 30 min, and fluorescence intensity was measured by a ViewLux plate reader (PerkinElmer, Shelton, CT).
For `C=C(C)[C@H]1CC=C(C)C(=O)C1`, the Potency entry is “inactive”. Regarding `O=S(=O)(O)c1ccc(N=Nc2c(O)ccc3cc(S(=O)(=O)O)ccc23)cc1`, the Potency was 30.8 µM (active) and 27.3 µM (active). As for `C=CCCCCCCCCC(=O)O`, the Potency result was “inactive”. As for `COc1ccc([N+](=O)[O-])cc1N`, the Potency result is “inactive”. The value for `C=CCc1ccc(OC)c(OC)c1` was “inactive”; that for `Cc1ccc(S(=O)(=O)N=C=O)cc1` was “inactive”.

Consider `O=S(=O)(O)c1ccccc1`, for which the Potency result is “inactive”.

Regarding `CC(CCO)CC(C)(C)C` (stereo not given), the Potency entry is “inactive”. With `C=C(C)C(=O)OCC(C)C`, the Potency entry is “inactive”.

For the compound `CC(C)CC(C)O` (stereo not given), the Potency result was “inactive”. The value for `O=C(O)c1cc2ccccc2cc1O` was “inactive”; that for `CCO[Si](CCCN)(OCC)OCC` was “inactive”. For `CCCCCCCCCCN` the value was “inactive”; for `O=C1CCCC1`, “inactive”. The value for `COC(=O)CCCC(=O)OC` was “inactive”. Regarding `C[Si]1(C)O[Si](C)(C)O[Si](C)(C)O[Si](C)(C)O1`, the Potency result was “inactive”.

Take `COc1ccc(CCC(C)=O)cc1`: the Potency result is “inactive”. For `CCCCCCCCCCCCCCCC(=O)OC(C)C` the value was “inactive”; for `CC(C)=CCl`, “inactive”. The value for `CC(=O)CC(C)(C)O` was “inactive”.

On to `CC(=O)OCc1ccco1`, for which the Potency entry was “inactive”. For `O=C(O)c1ccc(C(=O)O)c(C(=O)O)c1` the value was “inactive”; for `O=C1C(c2[nH]c3ccccc3c2O)=Nc2ccccc21`, “inactive”. Take `CC1(C)CC(N)CC(C)(CN)C1` (stereo not given): the Potency result is “inactive”. The value for `CCOC(=O)c1ccc(N)cc1` was “inactive”; that for `CCc1ccccc1CC` was “inactive”; that for `CC(=O)OC1CC(C)OC(C)O1` (stereo not given) was “inactive”. For `O=[N+]([O-])c1ccc2nc[nH]c2c1` the value was “inactive”; for `OCc1cccc(Oc2ccccc2)c1`, “inactive”; for `CCCCCCC=O`, “inactive”.

With `CC(C)(Oc1ccc(CCNC(=O)c2ccc(Cl)cc2)cc1)C(=O)O`, the Potency result was “inactive”. Take `Cc1ccc([N+](=O)[O-])cc1S(=O)(=O)O`: the Potency result was “inactive”. For `CCCCCCCCCCCCCCCCO`, the Potency result is “inactive”. For `N#Cc1ccccc1` the value was “inactive”; for `NCCN1CCNCC1`, “inactive”; for `CC1(C)OC[C@@H]2O[C@@]3(C(=O)O)OC(C)(C)O[C@H]3[C@@H]2O1`, “inactive”. For `CSc1ccc(Cl)cc1` the value was “inactive”; for `CCCCCCCCCCCC(=O)OC`, “inactive”; for `CC(O)CC(C)(C)O` (stereo not given), “inactive”.

As for `CCCOC(=O)c1ccccc1`, the Potency result was “inactive”.
